A selection: hits, their analogues and other compounds. The true share with any hit is near 3.2%.
Rtt109 HAT inh = blocks Candida albicans Rtt109/Vps75 acetyltransferase activity; purified Rtt109/Vps75, ThioGlo CoA-SH fluorescence, 4 h; inhibition, % at 34.9 µM; 330,000 tested, 0.16% active; AID 540336;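 active = inhibition of at least 50% in every replicate; inconclusive = best replicate reaches 50% inhibition but some replicates fall short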
esBAF inh = inhibitors of esBAF chromatin remodeling in mouse ES cells | Bmi1-luciferase knock-in reporter, 24 h; 100% = twice the neutral-well signal | reporter increase, % at 12.5 µM | 350,000 tested, 2% active | AID 602393; in the data active = activation above about 40%; inconclusive = no clear call, values can overlap the other calls;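 also: 0% = median of the plate's neutral control wells and 100% = double that signal; a rise in the Bmi1 reporter signal indicates esBAF inhibition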
DYRK1A inh = blocks rat Dyrk1A kinase activity. inhibition, % at 12.5 µM. ADP-Glo luminescence, NFATc1 peptide. AID 504441. 310,000 tested, 0.43% active. Q63470; in the data active = inhibition above about 50%;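 also: plate controls were vehicle with enzyme for no effect and no enzyme for full effect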
dFosB activator = enhances mouse delta FosB homodimer DNA binding | P13346 | purified delta FosB, TAMRA-CDK5 oligo fluorescence polarization; percent of positive-control signal above neutral wells | activation, % at 25 µM | 340,000 tested, 0.99% active;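 active = mean activation above about 17%, with every replicate also reaching it, limit read from the data, passing the limit was not always enough; inconclusive = only one of the two conditions met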
SMARCA2 activ = activators of SMARCA2 function. activation, % at 9.1 µM. MG213 cells, MMTV-luciferase reporter, dexamethasone, overnight. 370,000 tested, 1% active; in the data active = activation above about 7.8%;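 also: 0% = vehicle wells and 100% = reference activator wells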
CDK5 p35 inh = blocks human CDK5/p35 kinase activity; 330,000 tested, 0.01% active; inhibition, % at 10 µM; AID 488839; Q00535+Q15078; Recombinant CDK5/p35, ADP-Glo luminescence, 60 min;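 active = highest replicate inhibition of at least 50% and at least 75% of replicates reaching 50%; inconclusive = only one of the two criteria met; inactive = both criteria failed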;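 also: plate controls were DMSO neutral control for no effect and GW8510 at 10 µM for full effect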
Target sequence (Q00535 whole entry, looked up): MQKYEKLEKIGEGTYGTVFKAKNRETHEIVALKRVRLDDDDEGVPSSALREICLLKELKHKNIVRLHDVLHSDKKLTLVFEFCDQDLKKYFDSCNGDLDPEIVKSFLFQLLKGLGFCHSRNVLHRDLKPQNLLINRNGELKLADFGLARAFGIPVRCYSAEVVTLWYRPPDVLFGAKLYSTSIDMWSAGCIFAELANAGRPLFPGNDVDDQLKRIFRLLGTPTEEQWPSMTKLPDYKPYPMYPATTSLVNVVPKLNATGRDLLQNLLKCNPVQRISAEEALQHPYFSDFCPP
Target sequence (Q15078 whole entry, looked up): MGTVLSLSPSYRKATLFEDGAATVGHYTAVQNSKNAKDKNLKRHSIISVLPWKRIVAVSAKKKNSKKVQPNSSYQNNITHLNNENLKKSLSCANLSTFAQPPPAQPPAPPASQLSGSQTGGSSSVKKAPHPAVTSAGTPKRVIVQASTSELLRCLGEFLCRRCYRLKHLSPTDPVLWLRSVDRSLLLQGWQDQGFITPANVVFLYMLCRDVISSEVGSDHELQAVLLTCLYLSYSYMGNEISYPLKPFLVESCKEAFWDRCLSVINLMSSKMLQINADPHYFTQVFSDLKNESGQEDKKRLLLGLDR
Numbers without * were called inactive; ! = a repeat was not active.

Screening C[C@@H]1CCCCO[C@H](CN(C)C(=O)C2CCCCC2)[C@@H](C)CN([C@@H](C)CO)C(=O)c2cc(NC(=O)c3ccccc3)ccc2O1 returned esBAF inh 4.
`COc1ccc(/C=N/NC(=O)c2cccc([N+](=O)[O-])c2)cc1OC` gave Rtt109 HAT inh 26, DYRK1A inh 0, dFosB activator 3, SMARCA2 activ -1 and CDK5 p35 inh 1.
CCCOc1c(Br)cc(C2C3=C(CCCC3=O)N(C)C3=C2C(=O)CCC3)cc1OC was read as DYRK1A inh -1, dFosB activator -10, SMARCA2 activ -1 and CDK5 p35 inh -1.
For O=C(CCCc1ccccc1)Nc1ccccc1C(F)(F)F the results were Rtt109 HAT inh 1, esBAF inh 72*, DYRK1A inh 5, dFosB activator -1, SMARCA2 activ 1 and CDK5 p35 inh -1.
Screening COc1ccc(C=CC(=O)c2ccc(OC)c(OC)c2)cc1O returned esBAF inh 7 and SMARCA2 activ 6.
For CN(C)C(=O)c1cccc(-c2ccc3c(c2)[C@H]2[C@H](CCN2C(=O)c2ccccc2)[C@@H](CO)N3C)c1 the results were esBAF inh -4.
Screening COc1ccc(C(=O)Nc2ccccc2-c2nnn(CC(=O)NCc3ccco3)n2)cc1 returned Rtt109 HAT inh -2, esBAF inh -3, DYRK1A inh 1, dFosB activator -7, SMARCA2 activ 2 and CDK5 p35 inh 0.
For COc1cc(CNc2ccc3[nH]c(=O)[nH]c3c2)ccc1OCc1ccc(Cl)cc1 the results were Rtt109 HAT inh 4, esBAF inh 55*, DYRK1A inh 1, dFosB activator -5, SMARCA2 activ -4 and CDK5 p35 inh -1.
For CSc1cccc(NC(=O)CC2Oc3ccccc3NC2=O)c1 (centres undefined) the results were esBAF inh -2, DYRK1A inh -4, dFosB activator 37*, SMARCA2 activ -3 and CDK5 p35 inh 0.
For Cc1ccsc1/C=C1\Oc2cc(O)ccc2C1=O the results were esBAF inh 51* and SMARCA2 activ 7.
C#CCOCCOCCOCCNc1nc(N2CCN(C(=O)[C@H](CCCCN)n3cc([C@@H](N)CC(C)C)nn3)CC2)nc(N2CCN(C(=O)[C@H](Cc3cc4ccccc4[nH]3)n3cc([C@@H](N)Cc4ccc(O)cc4)nn3)CC2)n1 was read as Rtt109 HAT inh inconclusive, esBAF inh 1, DYRK1A inh 8, dFosB activator 59* and CDK5 p35 inh 11.
For c1ccc(-n2nnc(-c3cccnc3)n2)cc1 the results were Rtt109 HAT inh 2, esBAF inh 58*, DYRK1A inh -7, dFosB activator -8, SMARCA2 activ 5 and CDK5 p35 inh 0.
Screening Cc1ccc(OCc2nc(C#N)c(NCc3ccco3)o2)cc1 returned Rtt109 HAT inh 1, esBAF inh -3, DYRK1A inh -5, dFosB activator -6, SMARCA2 activ -1 and CDK5 p35 inh 0.
CCOC(=O)c1cnc(/N=C/N(C)C)s1 was read as Rtt109 HAT inh -2, dFosB activator -6, SMARCA2 activ 7.9* and CDK5 p35 inh 1.
Cc1noc(C)c1C(=O)Nc1sccc1C(N)=O was read as Rtt109 HAT inh 4, esBAF inh -12, DYRK1A inh -1, dFosB activator -8, SMARCA2 activ 7.9* and CDK5 p35 inh 0.
Screening CCC(=O)N[C@@H]1CC[C@H](CC(=O)NCc2ccc(OC)cc2)O[C@H]1CO returned esBAF inh -4.
For O=C(CSc1nnc2ccccn12)NNC(=O)c1cccc(Cl)c1 the results were Rtt109 HAT inh 58*, DYRK1A inh -1, dFosB activator 0, SMARCA2 activ 1 and CDK5 p35 inh 0.
COc1ccc(C2c3ccc(O)cc3Oc3ncn(Cc4ccco4)c(=N)c32)cc1OC (centres undefined) was read as Rtt109 HAT inh 0, esBAF inh 1, DYRK1A inh -4, dFosB activator 2, SMARCA2 activ -1 and CDK5 p35 inh -3.
For CN1C(=O)c2cc(NC(=O)C3CC3)ccc2OC[C@H]2O[C@@H](CC(=O)NCCN3CCCC3)CC[C@H]21 the results were esBAF inh 3.
COc1ccc2cc(N3CCCC3=O)ccc2c1 was read as Rtt109 HAT inh -9, esBAF inh 48*, dFosB activator 2, SMARCA2 activ 1 and CDK5 p35 inh 0.
O=C(C[C@H]1CC[C@H](NS(=O)(=O)c2ccc(F)cc2)[C@@H](CO)O1)NCc1ccc(Cl)c(Cl)c1 was read as esBAF inh 16.
For O=C1Cc2ccccc2Sc2cc(OCCCN3CCCCC3)ccc21 the results were Rtt109 HAT inh -8, DYRK1A inh 11, dFosB activator -1, SMARCA2 activ 0 and CDK5 p35 inh 0.
For CCCCCc1ccc(-c2cn(Cc3ccc(C(=O)c4ccccc4)cc3)nn2)cc1 the results were Rtt109 HAT inh -9, esBAF inh 53*, DYRK1A inh 40, dFosB activator 8, SMARCA2 activ 0 and CDK5 p35 inh 1.
`CN(C)c1ccc(-c2cc(O)c3ncccc3c2)cc1` gave Rtt109 HAT inh 1, esBAF inh -9, DYRK1A inh 8, dFosB activator -1, SMARCA2 activ 4 and CDK5 p35 inh 1.
Screening O=C(O)C(Cc1ccccc1)N1C(=O)/C(=C/c2cccs2)SC1=S (centres undefined) returned Rtt109 HAT inh 56*, DYRK1A inh -6, dFosB activator -5, SMARCA2 activ 0 and CDK5 p35 inh -2.
Screening CN1C(=O)c2cc(NC(=O)c3ccccc3)ccc2OC[C@H]2O[C@H](CC(=O)O)CC[C@H]21 returned esBAF inh -1.
Screening COc1ccc(NC(=O)CCS(=O)(=O)c2ccc(Cl)cc2)cc1 returned Rtt109 HAT inh -6, esBAF inh 6, DYRK1A inh 4, dFosB activator -3, SMARCA2 activ 0 and CDK5 p35 inh 1.
For FC(F)(F)Oc1ccc(Nc2nc3ccccc3o2)cc1 the results were Rtt109 HAT inh -5, DYRK1A inh 1, dFosB activator 0, SMARCA2 activ 2 and CDK5 p35 inh -2.
For COc1ccc(Nc2cnn(-c3nc4ccccc4s3)c(=O)c2Cl)cc1 the results were Rtt109 HAT inh 0, DYRK1A inh 2, dFosB activator 6, SMARCA2 activ 12* and CDK5 p35 inh 0.
Screening COc1ccc(-c2nn(C)c3sc(C(=O)NCCN(C)C)cc23)cc1OC returned Rtt109 HAT inh -11, esBAF inh -12, DYRK1A inh 2, dFosB activator 51*, SMARCA2 activ 1 and CDK5 p35 inh 1.

Screening data from PubChem BioAssay.
